Active and inactive are the calls of the source. Rule for the calls: active = hit-call score of the fitted dose curve at least 0.9, where 1 is the maximum; inactive = score below 0.9.
How the values were obtained:
[1] = read-out: Transforming growth factor beta 1 (TGFb1), TGFB1 (gene 7040); test: BSK_KF3CT_TGFb1: BioMAP Diversity Plus: KF3CT Assay for Transforming growth factor beta 1 (TGFb1) Biomarker Activity (AID 2283072); details: primary human keratinocytes with fibroblasts; actives raise or lower the signal
In short: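 Primary human skin cells (keratinocytes, foreskin fibroblasts) were co-cultured, exposed to test chemical and sampled at 24 h. TGF-b1 levels were measured by ELISA and fitted bidirectionally relative to DMSO.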

[2] = read-out: C-C motif chemokine 2 (Homo sapiens) (UniProt P13500); test: BSK_KF3CT_MCP1: BioMAP Diversity Plus: KF3CT Assay for Monocyte Chemoattractant Protein 1 (MCP1/CCL2) Biomarker Activity (AID 2283073); details: primary human keratinocytes with fibroblasts; actives raise or lower the signal
In short: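 ELISA read-out of MCP-1, 24 h post-dose, in primary human skin keratinocytes co-cultured with fibroblasts. Parallel SRB staining monitors cytotoxicity; changes fitted both directions relative to DMSO.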

[3] = read-out: Matrix Metallopeptidase 9 (MMP9), MMP9 (gene 4318); test: BSK_KF3CT_MMP9: BioMAP Diversity Plus: KF3CT Assay for Matrix Metallopeptidase 9 (MMP9) Biomarker Activity (AID 2283074); details: primary human keratinocytes with fibroblasts; actives raise or lower the signal;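 note: MMP9 protein level quantified by ELISA in the co-culture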
In short: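 Human keratinocyte/foreskin fibroblast co-culture; compound added; 24 h; MMP-9 by ELISA; bidirectional fit vs DMSO baseline.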

[4] = read-out: urokinase plasminogen activator (uPA), PLAU (gene 5328); test: BSK_KF3CT_uPA: BioMAP Diversity Plus: KF3CT Assay for urokinase plasminogen activator (uPA) Biomarker Activity (AID 2283075); details: primary human keratinocytes with fibroblasts; actives raise or lower the signal
In short: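 ELISA readout of uPA, analyzed for signal gain or loss relative to DMSO, from a human primary keratinocyte–foreskin fibroblast co-culture measured 24 h after chemical treatment.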

CD40, CD40 (gene 958) [5] = test: BSK_LPS_CD40: BioMAP Diversity Plus: LPS Assay for CD40 Biomarker Activity (AID 2283076); details: primary human HUVEC with PBMC; actives raise or lower the signal
In short: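 In the LPS system of human endothelial cells with peripheral blood mononuclear cells, CD40 levels were read by ELISA 24 h post-treatment. Signal changes in either direction were fitted against the DMSO baseline, with parallel SRB protein staining.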

[6] = read-out: E-selectin (Homo sapiens) (UniProt P16581); test: BSK_LPS_Eselectin: BioMAP Diversity Plus: LPS Assay for Eselectin Biomarker Activity (AID 2283077); details: primary human HUVEC with PBMC; actives raise or lower the signal
In short: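 E-selectin ELISA on LPS-stimulated endothelial cell/PBMC co-cultures, read 24 h post-treatment; gains and losses fitted against DMSO. Parallel SRB staining (0.1% SRB after 10% TCA fixation, 560 nm) flags overt cytotoxicity.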

[7] = read-out: Interleukin-8 (IL8), CXCL8 (gene 3576); test: BSK_LPS_IL8: BioMAP Diversity Plus: LPS Assay for Interleukin-8 (IL8) Biomarker Activity (AID 2283078); details: primary human HUVEC with PBMC; actives raise or lower the signal
In short: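 ELISA read-out of IL-8 after 24 h chemical treatment of LPS-activated endothelial/PBMC human primary co-cultures. Changes either up or down relative to DMSO; overt cytotoxicity checked by sulforhodamine B staining in parallel wells.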

[8] = BSK_LPS_SRB: Viability Assessment in the BioMAP Diversity Plus: LPS Assay (AID 2283079); details: primary human HUVEC with PBMC;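 note: total protein by sulforhodamine B absorbance as a cytotoxicity measure; measured one day after compound addition; fitted in both directions against DMSO so loss or gain of signal counts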
In short: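 SRB viability endpoint: cells fixed with 10% TCA, stained with 0.1% SRB, read at 560 nm, 24 h post-dose. HUVEC/PBMC co-culture; signal change in either direction scored relative to DMSO.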

[9] = read-out: Interleukin-1 alpha (IL1a), IL1A (gene 3552); test: BSK_LPS_IL1a: BioMAP Diversity Plus: LPS Assay for Interleukin-1 alpha (IL1a) Biomarker Activity (AID 2283080); details: primary human HUVEC with PBMC; actives raise or lower the signal
In short: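 Readout is IL-1a level by ELISA, 24 h post-dose, fitted as gain or loss relative to DMSO. System: LPS-activated human primary co-culture of vascular endothelium and peripheral blood mononuclear cells, with parallel SRB total-protein cytotoxicity.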

[10] = read-out: Monocyte Chemoattractant Protein-1 (MCP1), CCL2 (gene 6347); test: BSK_LPS_MCP1: BioMAP Diversity Plus: LPS Assay for Monocyte Chemoattractant Protein-1 (MCP1) Biomarker Activity (AID 2283081); details: primary human HUVEC with PBMC; actives raise or lower the signal;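 note: secreted MCP-1 protein quantified by ELISA in culture supernatant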
In short: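 Secreted MCP-1 read by ELISA at 24 h post-dosing in an LPS-activated co-culture of endothelial cells with peripheral blood mononuclear cells. Fits run in both directions, DMSO as baseline; parallel SRB staining tracks overt cytotoxicity.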

[11] = BSK_LPS_PGE2: BioMAP Diversity Plus: LPS Assay for Prostaglandin E2 (PGE2) Biomarker Activity (AID 2283082); details: primary human HUVEC with PBMC; actives raise or lower the signal
In short: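 LPS-activated HUVEC/PBMC co-culture; cmpd dosed, 24 h; PGE2 by ELISA; bidirectional fit vs DMSO; SRB (0.1%, TCA-fixed, 560 nm) in parallel plates for overt cytotox.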

[12] = read-out: Macrophage colony-stimulating factor (MCSF), CSF1 (gene 1435); test: BSK_LPS_MCSF: BioMAP Diversity Plus: LPS Assay for Macrophage colony-stimulating factor (MCSF) Biomarker Activity (AID 2283083); details: primary human HUVEC with PBMC; actives raise or lower the signal
In short: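 Bidirectional fitting against DMSO was applied to M-CSF levels read by ELISA at 24 h post-dose. The system pairs human umbilical vein endothelium with peripheral blood mononuclear cells; parallel SRB staining tracked cytotoxicity.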

[13] = read-out: Tissue Factor, F3 (gene 2152); test: BSK_LPS_TissueFactor: BioMAP Diversity Plus: LPS Assay for Tissue Factor Biomarker Activity (AID 2283084); details: primary human HUVEC with PBMC; actives raise or lower the signal
In short: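 Compound was added to an endothelial cell/PBMC co-culture, and after 24 h tissue factor (CD142) was read by ELISA. Gain or loss of signal was fitted against a DMSO baseline, and parallel SRB staining (560 nm) tracked overt cytotoxicity.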

[14] = read-out: Tumor necrosis factor (Homo sapiens) (UniProt P01375); test: BSK_LPS_TNFa: BioMAP Diversity Plus: LPS Assay for Tumour Necrosis Factor alpha (TNFa) Biomarker Activity (AID 2283085); details: primary human HUVEC with PBMC; actives raise or lower the signal
In short: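 Read-out is ELISA of TNFa in primary human endothelial cell–PBMC co-cultures at 24 h after compound. Activity in either direction was fitted against DMSO.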

[15] = read-out: Vascular cell adhesion molecule 1 (VCAM1), VCAM1 (gene 7412); test: BSK_LPS_VCAM1: BioMAP Diversity Plus: LPS Assay for Vascular cell adhesion molecule 1 (VCAM1) Biomarker Activity (AID 2283086); details: primary human HUVEC with PBMC; actives raise or lower the signal
In short: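 HUVEC + PBMC co-culture, LPS system; compound 24 h; VCAM-1 by ELISA; bidirectional fit vs DMSO control; parallel SRB (0.1%, TCA-fixed, 560 nm) for cytotoxicity.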

CD38, CD38 (gene 952) = test: BSK_SAg_CD38: BioMAP Diversity Plus: SAg Assay for CD38 Biomarker Activity (AID 2283087); details: primary human HUVEC with PBMC; actives raise or lower the signal
In short: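 Human HUVEC plus PBMC co-culture stimulated with superantigen; CD38 measured by ELISA 24 h after chemical dosing. Fluorescence read-out, bidirectional fit against DMSO; cytotoxicity tracked in parallel by SRB and Alamar Blue.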

CD40, CD40 (gene 958) [16] = test: BSK_SAg_CD40: BioMAP Diversity Plus: SAg Assay for CD40 Biomarker Activity (AID 2283088); details: primary human HUVEC with PBMC; actives raise or lower the signal
In short: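 CD40 is measured by fluorescence ELISA in an endothelial/PBMC primary human co-culture at 24 h post-dose. Fitting is bidirectional, DMSO baseline. Parallel SRB staining (560 nm) flags cytotoxicity.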

CD69, CD69 (gene 969) = test: BSK_SAg_CD69: BioMAP Diversity Plus: SAg Assay for CD69 Biomarker Activity (AID 2283089); details: primary human HUVEC with PBMC; actives raise or lower the signal;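 note: cell surface CD69 protein quantified by ELISA with fluorescence detection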
In short: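 Primary human vascular co-culture (umbilical vein endothelium with peripheral blood mononuclear cells) exposed to test chemical for 24 h. CD69 levels quantified by fluorescence ELISA; DMSO served as negative control for bidirectional fitting.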

[17] = read-out: Monocyte Chemoattractant Protein-1 (MCP1), CCL2 (gene 6347); test: BSK_SAg_MCP1: BioMAP Diversity Plus: SAg Assay for Monocyte Chemoattractant Protein-1 (MCP1) Biomarker Activity (AID 2283090); details: primary human HUVEC with PBMC; actives raise or lower the signal
In short: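 MCP-1 levels in the endothelial–PBMC SAg co-culture were quantified by ELISA at 24 h post-dosing; both increases and decreases versus DMSO scored. Cytotoxicity monitored by SRB total protein in parallel cultures.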

[18] = read-out: E-selectin (Homo sapiens) (UniProt P16581); test: BSK_SAg_Eselectin: BioMAP Diversity Plus: SAg Assay for Eselectin Biomarker Activity (AID 2283091); details: primary human HUVEC with PBMC; actives raise or lower the signal
In short: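 Cell-surface E-selectin is read by ELISA at 24 h in the SAg co-culture of HUVEC and PBMC. Curves are fitted in both directions relative to DMSO. Parallel SRB total-protein staining tracks overt toxicity.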

Measured: AC50

Sequence of E-selectin (Homo sapiens) (P16581 whole entry, looked up): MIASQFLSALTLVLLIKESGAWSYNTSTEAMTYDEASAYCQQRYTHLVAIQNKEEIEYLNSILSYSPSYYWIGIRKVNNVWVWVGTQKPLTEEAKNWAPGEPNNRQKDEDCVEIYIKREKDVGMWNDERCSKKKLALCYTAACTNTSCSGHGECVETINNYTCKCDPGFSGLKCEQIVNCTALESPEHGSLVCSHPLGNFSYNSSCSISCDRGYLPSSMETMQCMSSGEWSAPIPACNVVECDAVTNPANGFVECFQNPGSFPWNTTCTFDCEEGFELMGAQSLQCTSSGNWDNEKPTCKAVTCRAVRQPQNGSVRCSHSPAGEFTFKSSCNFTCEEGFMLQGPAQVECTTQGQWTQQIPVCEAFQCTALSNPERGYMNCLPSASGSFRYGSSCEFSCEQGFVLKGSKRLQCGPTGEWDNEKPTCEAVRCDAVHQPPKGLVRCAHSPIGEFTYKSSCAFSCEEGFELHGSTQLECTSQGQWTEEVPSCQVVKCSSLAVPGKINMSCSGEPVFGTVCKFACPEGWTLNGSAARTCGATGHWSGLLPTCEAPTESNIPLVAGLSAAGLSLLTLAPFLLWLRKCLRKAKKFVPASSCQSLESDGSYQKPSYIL
Sequence of Tumor necrosis factor (Homo sapiens) (P01375 whole entry, looked up): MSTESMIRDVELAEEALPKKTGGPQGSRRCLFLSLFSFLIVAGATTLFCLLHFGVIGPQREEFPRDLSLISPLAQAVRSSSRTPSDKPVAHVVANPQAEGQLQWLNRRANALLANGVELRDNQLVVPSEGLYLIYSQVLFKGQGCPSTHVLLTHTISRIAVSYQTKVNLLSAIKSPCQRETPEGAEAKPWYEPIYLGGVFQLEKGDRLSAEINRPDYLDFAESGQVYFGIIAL

CC(C)(C)c1ccc(O)c(O)c1
active: [3] 20 µM | CD40, CD40 (gene 958) [5] 20 µM | [6] 33.4 µM | [7] 30.6 µM | [8] 31.4 µM | [9] 29.3 µM | [10] 29.1 µM | [12] 29.2 µM | [13] 20 µM | [14] 32.8 µM | [15] 24 µM | CD38, CD38 (gene 952) 28.5 µM | CD40, CD40 (gene 958) [16] 27.3 µM | CD69, CD69 (gene 969) 20 µM | [17] 30.6 µM | [18] 19.2 µM
inactive: [1] | [2] | [4] | [11]
